Assay results published in PubChem BioAssay AID710 (SRMLSC, 2007).
Hit rate of the full screen: of about 98,000 compounds, about 150 (0.15%) were called active.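 How the source made its calls: active means growth inhibition above about 50% at one test dose (limit read from the data); inactive means the rest.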 The entries come from a sample that favours actives as a whole.

assay: antibacterial activity against E. coli BW25113 – strain BW25113, expanded library, OD600, primary screen (AID 710); settings: OD600 absorbance, at 100 µM, hits give high values;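 further: growth measured after 20 h incubation at 37 °C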

Growth inhibition, inactive:
C=CCn1c(SCC(=O)/C(C#N)=C(\C)N)nc2sc(C)c(C)c2c1=O -6%, O/N=C1\CC2(Cc3nonc31)OCCO2 -4%, N#C/C(=C(/O)COc1cccc2ccccc12)c1nc2ccccc2[nH]1 -8%, Cc1ccc(CNC(=O)C2CC(c3ccccc3[N+](=O)[O-])=NO2)o1 (centres undefined) 0%, COc1ccccc1NC(=O)COc1ccc(C(=O)OCC(=O)N(C(C)C)C(C)C)cc1OC -6%, CCc1cc(C(c2ccccc2OC)N2CCOCC2)c(NC(=O)c2ccccc2)s1 (centres undefined) -3%, O=C(CSc1nnc(-c2cccs2)n1Cc1ccccc1)N1CCc2ccccc2C1 -18%, O=C(CCN1c2ccccc2Sc2ccccc21)Nc1ccccc1 -21%, CCNc1nc(N)nc(-c2cc(Cl)ccc2OC)n1 4%, CC1CC(C)CN(C/C=C/c2ccccc2[N+](=O)[O-])C1 (centres undefined) -1%, OC(COc1ccc2c(c1)CCC2)CN1CCN(c2cccc(Cl)c2)CC1 (centres undefined) 0%, CCOC(=O)c1nc(C)n(-c2ccc(Cl)cc2Cl)n1 8%, Clc1ccc(-c2nnc(-c3ccccc3)nc2N2CCSCC2)cc1 -24%, Cc1nn(C)c(Oc2ccc(Cl)cc2)c1C=O -1%, Cc1cc2c(cc1C)N(C(=O)CN1C(=O)c3ccccc3C1=O)C(C)(C)c1ssc(=S)c1-2 -26%, CCc1nnc(NC(=O)CCC(=O)NCc2ccccc2OC)s1 -2%, O=C(CCN1C(=O)c2ccccc2C1=O)Nc1cccc(F)c1 0%, Cc1cccc(NC(=O)N(Cc2cc3cc(C)cc(C)c3[nH]c2=O)CC2COCCO2)c1 (centres undefined) -1%, COc1ccc(/C(N)=N/OC(=O)Oc2ccccc2)cc1 -14%, CCC1CCCCN1CCCNC(=O)C1CCC(Cn2c(=O)[nH]c3ccccc3c2=O)CC1 (centres undefined) 4%, CC12c3ccccc3C(c3ccccc31)C1C(=O)N(Cc3cccnc3)C(=O)C12 (centres undefined) -1%, CCOC(=O)C1=C(CN2CCc3ccccc32)NC(=O)NC1c1ccc(Cl)cc1 (centres undefined) -2%, O=C(CNC(=O)c1ccccc1)NCC(=O)OCc1ccc(Cl)cc1 1%, CN(Cc1nc2ccccc2c(=O)[nH]1)Cc1cc(=O)oc2ccc3ccccc3c12 -4%, C=CCOC(=O)C1=C(C)NC(C)=C(C(=O)OCC=C)C1c1cccs1 5%, Cc1ccc(Cc2c(C)nc3nc(SCC(=O)NCCN4CCOCC4)nn3c2C)cc1 -9%, Cc1ccc(S(=O)(=O)N(CC(=O)N/N=C/c2ccc(F)cc2)c2cccc3cccnc23)cc1 -18%, CSCCC(C(=O)NC1=NCCS1)N1C(=O)c2ccccc2C1=O (centres undefined) -1%, FC(F)(F)c1ccc2nnc(-c3c(Cl)cccc3Cl)n2c1 -2%, CNC(=O)c1c(NC(NC(=O)c2ccco2)C(=O)c2ccc(Cl)cc2)sc2c1CCCC2 (centres undefined) -6%, CCCC(=O)Nc1nc2ccc(NC(=O)c3cccnc3)cc2s1 8%, CCOc1ccccc1C(=O)NCCCn1ccnc1 10%, COc1cc(/C=C2\SC(=S)N(Nc3ncc(C(F)(F)F)cc3Cl)C2=O)cc(OC)c1OC -7%, Cc1nonc1NC(=O)c1ccccc1Br -2%, CN(C)c1nc(N)nc(CSc2ccccn2)n1 -1%, COc1ccc(-c2c(C(C)=O)c(C)nc3sc4c(=O)n(-c5ccc(C)cc5)nnc4c23)cc1 -14%, CCn1c(Cc2cccs2)nnc1SCC(=O)c1ccc(C)cc1 -2%, CCCN(Cc1cc2cccc(C)c2[nH]c1=O)S(C)(=O)=O 2%, CC(C)(C)c1ccc(OC2=CS(=O)(=O)c3ccccc32)cc1 -3%, COc1ccc(C(C#N)Nc2ccccc2C)cc1 (centres undefined) 5%, CCOc1ccc(C(=O)NC(C(=O)NCc2ccccn2)C(C)C)cc1 (centres undefined) -6%, CC(C)NC(=O)C(=O)N/N=C/c1ccco1 0%, COc1ccc(C(=O)Nc2ccc(F)cc2F)cc1 10%, Cc1cc(-c2ccccc2)nc(N2CCC(C(=O)NC34CC5CC(CC(C5)C3)C4)CC2)n1 -9%, N#C/C(=C1/CCCN1)c1ccccn1 3%, O=C(c1ccccc1)C(Cn1cncn1)C(Sc1ccccc1)c1ccccc1 (centres undefined) -9%, CSc1ccc(C#N)cc1NC(=O)c1cccc(Cl)c1 -8%, O=C(O)CSCC(=O)Nc1cccc(C(F)(F)F)c1 3%, Cc1ccc(CNC(=O)COc2ccc(S(=O)(=O)NC(C)C)cc2)cc1 0%, CN(C(=O)CC(NC(=O)c1ccccc1)(c1ccccc1)c1ccccc1)c1ccccc1 -17%, Cc1ccc(-n2nc3ccc(NC(=O)/C=C/c4ccco4)cc3n2)cc1C -1%, Cc1ccc(Sc2cc(N3CCOCC3)nc(-c3ccccc3)n2)cc1 -9%, CCC(=O)N(Cc1ccccc1)c1ccccn1 -3%, CCC(=O)Nc1ccc(S(=O)(=O)NCC2CCCO2)cc1 (centres undefined) 3%, CCSc1nc(-c2ccc(OC)cc2)cc(-c2ccc(OC)cc2)c1C#N -14%, Cn1c(-c2sc3cc(C(F)(F)F)cnc3c2-c2ccccc2)n[nH]c1=S -2%, Cc1cccc(NC(=O)C(C)N2C(=O)C3C4CC(C(Br)C4Br)C3C2=O)c1 (centres undefined) 7%, C=CCN(C(=O)Cn1ncc2c1-c1cc(C)ccc1OC2)c1ccccc1 5%, O=C(CN(c1ccccc1)S(=O)(=O)c1ccc(Cl)cc1)Nc1ccccc1C(=O)N1CCCC1 -17%, N#Cc1ccc(-c2ccc(Cl)cc2)nc1Oc1ccc(F)cc1 -7%, COc1ccc(CN2CN(C(C)C)CSC2=S)cc1 38%, CCN(CC)S(=O)(=O)c1ccc(N(C)Cc2ccc(C(F)(F)F)cc2)nc1 -2%, c1ccc(COc2ccccc2CNCc2cccnc2)cc1 3%, CCOC(=O)CN(Cc1ccc(OC)c(OC)c1)S(=O)(=O)c1ccc(OC)cc1 0%, CC(C)Cn1cnc2c1c(=O)n(CC(O)c1ccccc1)c(=O)n2CC(C)C (centres undefined) 8%, CCOc1ccc(S(=O)(=O)Nc2ccc(S(=O)(=O)Nc3cc(OC)ccc3OC)cc2)cc1 -6%, Cc1cccc(NC(=O)CSc2nc3c(c(=O)[nH]2)CCCC3)c1C 3%, COc1ccc(C(C#N)Nc2ccc(C)cc2)cc1 (centres undefined) 3%, Cc1ccc(S(=O)(=O)N(C)C2(C)CCS(=O)(=O)C2)cc1 (centres undefined) 4%, Cc1cc(C)c2cc(CN(Cc3nnnn3Cc3ccc(F)cc3)C3CCCC3)c(=O)[nH]c2c1 -11%, CCOC(=O)c1nn(-c2cccc(C)c2)cc1C(=O)c1ccccc1 5%, CC1(C)C2CCC1(C)C(OC(=O)CCn1ccnc1)C2 (centres undefined) 6%, CCN1CCN(c2ccc([N+](=O)[O-])cc2C(=O)c2ccc(Cl)cc2)CC1 8%, COC(=O)C(NC(=O)c1ccc(OC)cc1)(Nc1ncc(S(=O)(=O)c2ccc([N+](=O)[O-])cc2)s1)C(F)(F)F (centres undefined) -3%, CCOc1ccccc1NC(=O)C12CC3CC(C1)CC(c1ccc(C)cc1)(C3)C2 -16%, CCN(CC)C(=O)CSC1c2ccccc2C(=O)N1c1ccccc1 (centres undefined) 1%, COc1cccc(NC(=O)c2nn(C34CC5CC(CC(C5)C3)C4)cc2[N+](=O)[O-])c1 -6%, Cc1cccn2c(=O)c(/C=C(\C#N)S(=O)(=O)c3ccc(Cl)cc3)c(N3CCC(C(N)=O)CC3)nc12 0%, CSC1=N/C(=C\c2ccc3c(c2)OCO3)C(=O)S1 -11%, NC(=O)COc1ccc(/C=N/NC(=O)C2CCCN2S(=O)(=O)c2ccc(Cl)cc2)cc1 (centres undefined) 6%, CC(C)(C)Cc1nnc(NC(=O)c2cc(-c3ccccc3)nc3ccccc23)s1 -12%, Cc1ccc(S(=O)(=O)N2CCC(C(=O)NCC3CCCO3)CC2)cc1 (centres undefined) -7%, CN=C1S/C(=C\c2ccc(Sc3ccc(Cl)cc3)o2)C(=O)N1C -20%, Cc1cc([N+](=O)[O-])ccc1NCc1cccc([N+](=O)[O-])c1 -11%, N=c1c2c(-c3ccccc3)c(-c3ccccc3)n(Cc3ccccc3)c2ncn1CCCO 13%, S=c1[nH]nc2c3c4c(sc3ncn12)CCCC4 1%, O=C(CN1CCSCC1)N/N=C/c1ccc(F)cc1 2%, O=c1[nH]n(-c2cccc(Cl)c2)c2ncccc12 -6%, Cc1ccc(C(c2nnnn2CS(=O)(=O)c2ccc(C)cc2)N2CCC(C)CC2)cc1 (centres undefined) -1%, Cc1ccc(N(CC(=O)Nc2cccc(N(C)S(C)(=O)=O)c2)S(C)(=O)=O)cc1 -5%, O=C(NCC1CCCO1)/C(=C\c1ccco1)NC(=O)c1ccccc1 (centres undefined) -5%, c1ccc2c(C[n+]3csc4ccccc43)cccc2c1 -14%

Growth inhibition, active:
O=C(Nc1nnc(-c2ccc(Cl)cc2)o1)c1ccccc1Br 57%, COC(=O)CNS(=O)(=O)c1ccc(Cc2ccc(S(=O)(=O)NCC(=O)OC)cc2)cc1 50%, Brc1ccc(OCCn2ccnc2)cc1 55%, FC(F)(F)c1cccc(NC(=S)Nc2cccc(Cl)c2)c1 50%, S=C1SCN(CCN2CCOCC2)CN1Cc1ccccc1 50%, O=C(NC(Nc1nc2ccc([N+](=O)[O-])cc2s1)(C(F)(F)F)C(F)(F)F)c1ccccc1 50%, CC(=O)c1c(C)n([O-])c2ccccc2[n+]1=O 100%
